Records with an inconclusive call do not appear. Active and inactive are the calls of the source. Unless noted, calls come from the whole dose curve; as a rule, active = well fitted curve in the direction sought with a large enough effect in the repeat runs; inconclusive = weak or mixed curves; inactive = no such curve, though single readings can be large; an effect the other way counts as inactive or inconclusive.
Assays:
[1] = qHTS assay to identify small molecule agonists of the TGF-beta/Smad signaling pathway (AID 1346859; active = well fitted activation curve with a large enough effect in the signal ratio in the repeat runs, not every such curve was filed as active; the % refers to the signal ratio; note: series mostly up to about 77 µM)
How it was run: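 Stable Smad binding element-beta-lactamase HEK 293T cells; 5 hr compound exposure at 37 C under 5% CO2; 2 hr room-temperature substrate step; fluorescence excited at 405 nm, collected at 460 nm and 530 nm.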

[2] = target: Thyrotropin-releasing hormone receptor (Homo sapiens) (UniProt P34981); test: qHTS assay to identify small molecule antagonists of the thyrotropin-releasing hormone receptor (TRHR) signaling pathway (AID 1346877; active = well fitted inhibition curve with a large enough effect in the repeat runs, not every such curve was filed as active; note: series mostly up to about 51 µM)
Thyrotropin-releasing hormone receptor (Homo sapiens), sequence (P34981 whole entry, looked up): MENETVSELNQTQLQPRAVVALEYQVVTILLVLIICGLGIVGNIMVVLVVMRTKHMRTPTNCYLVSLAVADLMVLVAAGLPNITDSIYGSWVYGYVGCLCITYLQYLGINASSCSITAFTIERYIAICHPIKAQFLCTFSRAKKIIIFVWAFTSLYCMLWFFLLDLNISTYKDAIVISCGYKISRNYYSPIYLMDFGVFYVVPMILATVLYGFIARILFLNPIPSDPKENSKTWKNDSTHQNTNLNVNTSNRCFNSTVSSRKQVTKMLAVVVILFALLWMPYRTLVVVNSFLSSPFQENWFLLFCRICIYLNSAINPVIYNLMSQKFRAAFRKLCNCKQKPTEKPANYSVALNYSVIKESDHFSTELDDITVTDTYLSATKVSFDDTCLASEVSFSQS
How it was run: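 Screening used HEK293 cells engineered with TRHR, with a brief 5 min room-temperature compound exposure preceding addition of TRH to 1 nM. The read-out was kinetic calcium-dye fluorescence, concentration-response from 15 doses in triplicate.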

[3] = target: Thyrotropin-releasing hormone receptor (Homo sapiens) (UniProt P34981); test: qHTS assay to identify small molecule agonists of the thyrotropin-releasing hormone receptor (TRHR) signaling pathway (AID 1346891; calls by dose curve;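 note: HEK293 cells expressing TRHR with calcium dye readout; series mostly up to about 58 µM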)
How it was run: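 In 1536-format, 1500 TRHR-Hek293 cells per well grew 18 h, took up calcium dye for 2 h at 37 °C, received compound, and were read kinetically; 15-point titrations, triplicates.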

[4] = Human pregnane X receptor (PXR) small molecule agonists, qHTS cell viability counter screen (AID 1346977); note: nearly all actives have a fitted effect of over 50% in size
How it was run: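 Readout is CellTiter-Fluor fluorescence from PXR-Luc HepG2 cells. Plated cells rested 5hr, then were treated with compounds for 24hr at 37C and 5% CO2, with reagent present during the last hour.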

[5] = Caspase-3/7 induction in HepG2 cells by small molecules, qHTS assay (AID 1346978); note: nearly all actives have a fitted effect of over 15% in size
How it was run: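 Wild-type HepG2 cells, 2,000/well, settled 5 hr at 37 C and 5% CO2, then compound-treated for 17 hr; caspase-3/7 activity read by luminescent Caspase-Glo 3/7 after 30 min at room temperature.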

[6] = Caspase-3/7 induction in CHO-K1 cells by small molecules, qHTS cell viability counter screen (AID 1346979); note: nearly all actives have a fitted effect of over 35% in size
How it was run: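 To flag cytotoxic compounds, treated CHO-K1 wild-type cells were given CellTiter-Fluor at 16hr and read fluorescently after 1hr at 37C; the caspase-3/7 luminescence was measured in these same wells.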

[7] = Caspase-3/7 induction in CHO-K1 cells by small molecules, qHTS assay (AID 1346980); note: nearly all actives have a fitted effect of over 15% in size
How it was run: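 Wild-type CHO-K1 cells exposed to compounds for 17hr at 37 C, 5% CO2. Caspase-3/7 activity then measured by Caspase-Glo 3/7 luminescence after 30min at room temperature.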

[8] = Caspase-3/7 induction in HepG2 cells by small molecules, qHTS cell viability counter screen (AID 1346981); note: series mostly up to about 92 µM; nearly all actives have a fitted effect of over 30% in size
How it was run: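 Multiplexed with the caspase-3/7 assay: HepG2 cells, 16 hr compound treatment, CellTiter-Fluor viability detection by fluorescence.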

[9] = target: Nuclear receptor subfamily 1 group I member 2 (Homo sapiens) (UniProt O75469); test: Human pregnane X receptor (PXR) small molecule agonists, qHTS assay (AID 1346982); note: nearly all actives have a fitted effect of over 35% in size
Nuclear receptor subfamily 1 group I member 2 (Homo sapiens), sequence (O75469 whole entry, looked up): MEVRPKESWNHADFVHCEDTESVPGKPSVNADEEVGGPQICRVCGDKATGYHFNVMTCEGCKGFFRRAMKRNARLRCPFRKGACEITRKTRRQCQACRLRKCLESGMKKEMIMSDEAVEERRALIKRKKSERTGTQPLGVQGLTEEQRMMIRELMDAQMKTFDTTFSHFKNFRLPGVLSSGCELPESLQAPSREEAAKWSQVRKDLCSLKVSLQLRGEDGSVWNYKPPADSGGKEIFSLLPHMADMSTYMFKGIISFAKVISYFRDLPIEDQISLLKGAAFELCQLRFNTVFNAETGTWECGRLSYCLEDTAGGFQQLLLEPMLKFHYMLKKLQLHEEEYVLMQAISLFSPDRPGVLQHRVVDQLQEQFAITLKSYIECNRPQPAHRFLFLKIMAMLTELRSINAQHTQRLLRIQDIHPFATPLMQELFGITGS
How it was run: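 We seeded PXR-Luc HepG2 cells in assay medium containing 5% charcoal-stripped FBS, added compounds 5 hr later, incubated 24 hr, and read luminescence with ONE-Glo reagent.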

[10] = target: Cytochrome P450 2D6 (Homo sapiens) (UniProt P10635); test: Cytochrome P450 Family 2 Subfamily D Member 6 (CYP2D6) small molecule antagonists: luciferase reporter qHTS assay (AID 1671196); note: series mostly up to about 120 µM; nearly all actives have a fitted effect of over 50% in size
Cytochrome P450 2D6 (Homo sapiens), sequence (P10635 whole entry, looked up): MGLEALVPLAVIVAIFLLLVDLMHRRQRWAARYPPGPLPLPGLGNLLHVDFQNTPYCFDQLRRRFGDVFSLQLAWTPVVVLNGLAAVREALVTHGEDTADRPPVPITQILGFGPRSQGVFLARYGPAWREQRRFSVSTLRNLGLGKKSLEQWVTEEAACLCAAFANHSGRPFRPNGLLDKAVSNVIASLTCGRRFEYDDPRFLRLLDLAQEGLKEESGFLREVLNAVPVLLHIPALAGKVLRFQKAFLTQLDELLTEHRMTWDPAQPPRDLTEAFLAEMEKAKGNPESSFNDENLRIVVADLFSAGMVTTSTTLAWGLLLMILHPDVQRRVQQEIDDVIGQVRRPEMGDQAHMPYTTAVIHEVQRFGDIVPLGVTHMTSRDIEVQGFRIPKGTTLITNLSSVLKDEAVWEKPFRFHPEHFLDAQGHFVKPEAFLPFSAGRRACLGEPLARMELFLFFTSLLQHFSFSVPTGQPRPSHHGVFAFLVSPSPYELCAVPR
How it was run: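 Luminescence (RLU), read 20 min after detection reagent, indicated CYP2D6 conversion of proluciferin to luciferin during a 1 h NADPH-dependent reaction at room temperature.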

[11] = target: Cytochrome P450 2C19 (Homo sapiens) (UniProt P33261); test: Cytochrome P450 Family 2 Subfamily C Member 19 (CYP2C19) small molecule antagonists: luciferase reporter qHTS assay (AID 1671197); note: series mostly up to about 120 µM; nearly all actives have a fitted effect of over 65% in size
Cytochrome P450 2C19 (Homo sapiens), sequence (P33261 whole entry, looked up): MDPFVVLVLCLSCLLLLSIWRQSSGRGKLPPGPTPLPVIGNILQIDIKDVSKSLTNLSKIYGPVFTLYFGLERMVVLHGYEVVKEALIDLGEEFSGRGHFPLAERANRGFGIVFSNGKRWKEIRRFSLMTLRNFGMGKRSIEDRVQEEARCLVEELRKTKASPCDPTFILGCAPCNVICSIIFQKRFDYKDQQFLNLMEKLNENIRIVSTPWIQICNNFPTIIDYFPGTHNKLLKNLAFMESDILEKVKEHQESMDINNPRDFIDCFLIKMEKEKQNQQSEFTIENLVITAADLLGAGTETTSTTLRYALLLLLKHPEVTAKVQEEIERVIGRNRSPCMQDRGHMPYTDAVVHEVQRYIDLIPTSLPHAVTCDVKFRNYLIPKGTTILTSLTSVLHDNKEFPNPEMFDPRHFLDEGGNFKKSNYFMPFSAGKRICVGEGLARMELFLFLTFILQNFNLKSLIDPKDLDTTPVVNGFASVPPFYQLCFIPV
How it was run: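 Relative luminescence units recorded 20 min after the detection reagent stopped a 1 h, 37C CYP2C19 reaction on proluciferin substrate, which was started by NADPH regeneration following 10 min room-temperature compound preincubation; ketoconazole positive control.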

[12] = target: Cytochrome P450 2C9 (Homo sapiens) (UniProt P11712); test: Cytochrome P450 Family 2 Subfamily C Member 9 (CYP2C9) small molecule antagonists: luciferase reporter qHTS assay (AID 1671198); note: series mostly up to about 120 µM; nearly all actives have a fitted effect of over 50% in size
Cytochrome P450 2C9 (Homo sapiens), sequence (P11712 whole entry, looked up): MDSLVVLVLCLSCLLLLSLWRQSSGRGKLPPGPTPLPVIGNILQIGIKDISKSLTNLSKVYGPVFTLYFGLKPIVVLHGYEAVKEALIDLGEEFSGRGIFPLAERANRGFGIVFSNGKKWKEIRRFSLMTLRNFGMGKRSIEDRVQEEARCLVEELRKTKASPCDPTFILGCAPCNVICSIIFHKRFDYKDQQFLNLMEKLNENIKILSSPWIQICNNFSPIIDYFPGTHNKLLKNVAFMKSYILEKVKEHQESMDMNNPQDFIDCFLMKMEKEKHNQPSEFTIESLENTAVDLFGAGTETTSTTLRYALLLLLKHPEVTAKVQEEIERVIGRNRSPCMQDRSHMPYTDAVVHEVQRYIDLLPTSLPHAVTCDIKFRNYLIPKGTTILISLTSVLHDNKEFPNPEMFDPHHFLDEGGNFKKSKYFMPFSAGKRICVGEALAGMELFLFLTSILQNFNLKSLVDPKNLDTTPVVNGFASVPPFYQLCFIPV
How it was run: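 P450-Glo proluciferin substrate with CYP2C9 enzyme; 10 min RT preincubation, then NADPH regeneration 1 h at 37C; luciferin detection reagent 20 min RT, luminescence in relative luminescence units.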

[13] = target: Cytochrome P450 1A2 (Homo sapiens) (UniProt P05177); test: Cytochrome P450 Family 1 Subfamily A Member 2 (CYP1A2) small molecule antagonists: luciferase reporter qHTS assay (AID 1671199); note: nearly all actives have a fitted effect of over 50% in size; note: potency is the fitted concentration of half-maximal effect
Cytochrome P450 1A2 (Homo sapiens), sequence (P05177 whole entry, looked up): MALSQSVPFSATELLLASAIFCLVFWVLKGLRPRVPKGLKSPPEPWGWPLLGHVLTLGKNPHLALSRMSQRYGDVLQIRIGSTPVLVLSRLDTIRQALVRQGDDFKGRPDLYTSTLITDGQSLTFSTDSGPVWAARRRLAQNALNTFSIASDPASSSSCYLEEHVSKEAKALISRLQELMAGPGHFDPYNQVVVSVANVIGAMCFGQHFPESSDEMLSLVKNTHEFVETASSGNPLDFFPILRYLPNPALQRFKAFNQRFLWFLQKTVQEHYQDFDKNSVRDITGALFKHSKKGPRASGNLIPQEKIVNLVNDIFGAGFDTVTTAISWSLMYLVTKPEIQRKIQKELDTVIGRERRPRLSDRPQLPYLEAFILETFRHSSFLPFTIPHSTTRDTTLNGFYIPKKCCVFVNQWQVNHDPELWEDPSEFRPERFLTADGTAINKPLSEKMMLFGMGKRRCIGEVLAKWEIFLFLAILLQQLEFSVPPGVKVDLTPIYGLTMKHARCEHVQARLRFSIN
How it was run: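 CYP1A2 turnover of a luminogenic substrate was quantified after 1 h with NADPH regeneration at room temperature. Furafylline served as positive control.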

[14] = target: Voltage-gated inwardly rectifying potassium channel KCNH2 (Homo sapiens) (UniProt Q12809); test: Human Ether-a-go-go-Related Gene (hERG) channel small molecule antagonists: fluorescence cell-based qHTS assay (AID 1671200)
Voltage-gated inwardly rectifying potassium channel KCNH2 (Homo sapiens), sequence (Q12809 whole entry, looked up): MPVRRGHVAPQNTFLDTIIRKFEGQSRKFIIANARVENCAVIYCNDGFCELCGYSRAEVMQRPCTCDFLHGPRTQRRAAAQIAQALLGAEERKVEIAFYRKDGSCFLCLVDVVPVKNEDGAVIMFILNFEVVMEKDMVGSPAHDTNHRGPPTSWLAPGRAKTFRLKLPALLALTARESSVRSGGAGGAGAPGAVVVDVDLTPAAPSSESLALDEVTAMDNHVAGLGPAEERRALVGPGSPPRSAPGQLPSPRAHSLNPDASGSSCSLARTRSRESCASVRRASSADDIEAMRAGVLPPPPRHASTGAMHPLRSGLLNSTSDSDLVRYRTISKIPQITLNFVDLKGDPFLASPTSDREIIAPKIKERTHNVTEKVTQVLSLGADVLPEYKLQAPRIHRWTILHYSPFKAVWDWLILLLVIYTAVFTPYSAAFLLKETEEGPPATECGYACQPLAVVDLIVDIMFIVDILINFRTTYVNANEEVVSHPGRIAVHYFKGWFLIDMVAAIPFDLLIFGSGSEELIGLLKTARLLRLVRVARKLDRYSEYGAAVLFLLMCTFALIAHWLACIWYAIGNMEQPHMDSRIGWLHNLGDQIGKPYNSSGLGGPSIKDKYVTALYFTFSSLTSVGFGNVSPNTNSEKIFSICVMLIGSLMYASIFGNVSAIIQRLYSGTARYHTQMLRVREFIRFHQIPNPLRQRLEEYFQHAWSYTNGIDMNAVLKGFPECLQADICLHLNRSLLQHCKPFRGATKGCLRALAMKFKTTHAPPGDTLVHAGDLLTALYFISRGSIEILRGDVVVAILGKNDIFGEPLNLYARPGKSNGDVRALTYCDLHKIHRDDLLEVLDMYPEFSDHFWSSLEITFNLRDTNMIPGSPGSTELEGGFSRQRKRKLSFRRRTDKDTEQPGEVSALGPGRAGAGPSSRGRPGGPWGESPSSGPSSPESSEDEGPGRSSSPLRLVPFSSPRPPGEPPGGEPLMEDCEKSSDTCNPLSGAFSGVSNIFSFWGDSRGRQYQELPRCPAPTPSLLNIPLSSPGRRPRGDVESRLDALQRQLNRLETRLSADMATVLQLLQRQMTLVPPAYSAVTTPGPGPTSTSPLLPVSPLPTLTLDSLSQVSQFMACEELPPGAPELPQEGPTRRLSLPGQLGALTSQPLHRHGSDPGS
How it was run: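 Measured: Tl+ flux via fluorescence (480/540 nm) in hERG-expressing U2OS cells after 1 h dye loading at room temperature.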

[15] = target: Cytochrome P450 3A4 (Homo sapiens) (UniProt P08684); test: Cytochrome P450 Family 3 Subfamily A Member 4 (CYP3A4) small molecule antagonists: luciferase reporter qHTS assay (AID 1671201)
Cytochrome P450 3A4 (Homo sapiens), sequence (P08684 whole entry, looked up): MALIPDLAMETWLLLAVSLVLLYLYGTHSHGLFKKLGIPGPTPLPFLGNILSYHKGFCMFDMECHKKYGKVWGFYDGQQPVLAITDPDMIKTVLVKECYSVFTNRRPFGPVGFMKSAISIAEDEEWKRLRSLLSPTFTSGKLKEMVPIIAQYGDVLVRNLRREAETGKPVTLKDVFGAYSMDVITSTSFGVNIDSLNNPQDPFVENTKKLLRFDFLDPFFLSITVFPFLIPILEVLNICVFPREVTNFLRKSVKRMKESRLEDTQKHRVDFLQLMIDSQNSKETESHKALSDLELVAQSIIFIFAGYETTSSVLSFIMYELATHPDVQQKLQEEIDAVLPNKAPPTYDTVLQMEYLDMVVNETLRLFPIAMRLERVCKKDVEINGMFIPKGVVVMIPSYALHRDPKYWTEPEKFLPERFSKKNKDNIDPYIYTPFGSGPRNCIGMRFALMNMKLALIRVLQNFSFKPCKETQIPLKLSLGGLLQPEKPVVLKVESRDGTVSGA
How it was run: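 Setup: enzyme-substrate mix, compound pin transfer, 10 min RT. Reaction: NADPH regeneration solution, 1 h RT. Readout: detection reagent stops turnover, luminescence measured after 20 min, expressed in relative luminescence units.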

[16] = target: Nuclear receptor subfamily 1 group I member 2 (Rattus norvegicus) (UniProt Q9R1A7); test: Rat pregnane X receptor (rPXR) activation by small molecules, qHTS assay (AID 1346983); settings: rPXR luciferase reporter cells, One-Glo luminescence, 24 h; hits give high values; note: nearly all actives have a fitted effect of over 20% in size
Nuclear receptor subfamily 1 group I member 2 (Rattus norvegicus), sequence (Q9R1A7 whole entry, looked up): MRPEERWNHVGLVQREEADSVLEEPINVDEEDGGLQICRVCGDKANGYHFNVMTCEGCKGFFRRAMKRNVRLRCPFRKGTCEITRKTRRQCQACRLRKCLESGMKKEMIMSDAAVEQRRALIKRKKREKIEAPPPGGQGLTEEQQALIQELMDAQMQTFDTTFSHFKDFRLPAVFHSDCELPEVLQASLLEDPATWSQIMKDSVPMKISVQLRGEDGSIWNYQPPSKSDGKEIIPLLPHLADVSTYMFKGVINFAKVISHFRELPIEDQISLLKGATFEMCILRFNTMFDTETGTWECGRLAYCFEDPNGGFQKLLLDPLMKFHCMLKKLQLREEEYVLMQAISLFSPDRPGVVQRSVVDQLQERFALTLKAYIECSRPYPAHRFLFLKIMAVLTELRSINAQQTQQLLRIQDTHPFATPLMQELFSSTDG
How it was run: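 Cell-based rPXR activation assay: rPXR cells, 2,000 per well, rested 5hr at 37 C, then exposed to compounds in DMSO for 24 hr at 37 C. Luciferase activity read by One-Glo luminescence after 30 min at room temperature.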

[17] = target: Nuclear receptor subfamily 1 group I member 2 (Homo sapiens) (UniProt O75469); test: CYP3A4 induction through human pregnane X receptor (PXR) by small molecules, qHTS assay (AID 1346984); note: nearly all actives have a fitted effect of over 40% in size
How it was run: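 qHTS, concentration-response format: HepG2 DPX-2 line, PXR/CYP3A4-luc. Exposure 24 h, 37C. Substrate Luciferin-IPA 3uM final, 3 h. Detection One-Glo, 30 min RT.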

[18] = target: Nuclear receptor subfamily 1 group I member 2 (Homo sapiens) (UniProt O75469); test: Human pregnane X receptor (PXR) activation by small molecules, qHTS assay (AID 1346985); note: nearly all actives have a fitted effect of over 40% in size
How it was run: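 DPX-2 cells (HepG2 co-transfected with a PXR response element and a CYP3A4-promoter luciferase construct) were seeded at 2,000 per well, rested 5 hr at 37C, then exposed to DMSO-dissolved compounds for 24 hr. Activation was read as luciferase luminescence.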
% is set by controls: 0 for no effect and ±100 for the full control effect.

COCCc1ccccn1
inactive: outcome [1] | outcome [2] | outcome [3] | outcome [4] | outcome [5] | Potency [6] | outcome [7] | outcome [8] | Potency [9] | Potency [10] | Potency [11] | Potency [12] | Potency [13] | Potency [14] | Potency [15]

CCC[C@@H]1C[C@@H](C(=O)N[C@@H]([C@H]2O[C@H](SC)[C@H](O)[C@@H](O)[C@H]2O)[C@@H](C)O)N(C)C1
inactive: outcome [1] | outcome [2] | outcome [3] | outcome [4] | outcome [5] | Potency [6] | outcome [7] | outcome [8] | Potency [9] | max activation [16] 0.287% | Potency [17] | Potency [18] | Potency [10] | Potency [12] | Potency [13] | Potency [14] | Potency [15]

Cn1c(=O)c2[nH]c(Br)nc2n(C)c1=O
active: Potency [13] 24.5 µM
inactive: outcome [1] | outcome [2] | outcome [3] | outcome [4] | outcome [5] | Potency [6] | outcome [7] | outcome [8] | Potency [9] | max activation [16] -2.17% | Potency [17] | Potency [18] | Potency [10] | Potency [11] | Potency [12] | Potency [14] | Potency [15]

CCOC(=O)CC1(C)OCC(C)O1 (stereo not given)
inactive: outcome [1] | outcome [2] | outcome [3] | outcome [4] | outcome [5] | Potency [6] | outcome [7] | outcome [8] | Potency [9] | Potency [10] | Potency [11] | Potency [12] | Potency [13] | Potency [14] | Potency [15]
